High-throughput results (PubChem BioAssay)
Most compounds without a hit are left out; they make up all but 21% or so of the library.
CYP2C19 act – increases human CYP2C19 enzyme activity; P33261; recombinant CYP2C19, luciferin-H EGE luminescence; active compounds read high; 0 = fully inhibited enzyme, 1 = untreated enzyme; activation factor at 5 µM; 96,000 tested, under 10 active;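 active means activation factor of at least 2 at 5 µM in the primary screen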;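 further: 0 = wells with 2.5 mM tranylcypromine and 1 = vehicle-only wells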
MRP resist rev – MRP-mediated drug resistance reversal | H69AR cells + 2 uM doxorubicin, CellTiter-Glo, 72 h | differential viability (reversal), % at 10 µM | 85,000 tested, 0.04% active | AID 602;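 active means viability drop by adding the cancer drug above about 55%, with treated viability meeting a 40% cutoff, limit read from the data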;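 further: viability without doxorubicin minus viability with 2 µM doxorubicin for each compound; larger differential means the compound sensitizes cells more to doxorubicin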
CYP2C9 inhib – blocks human cytochrome P450 2C9; inhibition, % at 5 µM; CYP2C9 Supersomes, luciferin-H conversion, luminescence; 96,000 tested, 20% active;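 active means blocking of liver enzyme CYP2C9 beyond about 50% at 5 µM, limit read from the data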
Target sequence (P11712 whole entry, looked up): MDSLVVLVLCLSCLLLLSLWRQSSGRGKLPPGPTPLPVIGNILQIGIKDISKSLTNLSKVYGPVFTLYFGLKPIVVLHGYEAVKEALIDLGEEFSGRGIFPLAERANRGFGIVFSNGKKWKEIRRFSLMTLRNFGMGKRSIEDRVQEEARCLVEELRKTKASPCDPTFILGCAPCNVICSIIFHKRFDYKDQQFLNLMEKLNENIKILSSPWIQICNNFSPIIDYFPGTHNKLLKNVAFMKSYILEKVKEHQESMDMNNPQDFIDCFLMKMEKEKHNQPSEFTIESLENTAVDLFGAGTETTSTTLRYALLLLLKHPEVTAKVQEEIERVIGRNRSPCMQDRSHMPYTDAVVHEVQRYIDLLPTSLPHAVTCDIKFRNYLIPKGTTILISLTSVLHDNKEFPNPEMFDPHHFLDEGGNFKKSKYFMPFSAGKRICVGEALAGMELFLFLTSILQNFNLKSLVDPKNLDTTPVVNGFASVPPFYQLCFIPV
CYP2C19 inhib – inhibitors of human CYP2C19; CYP2C19 Supersomes, luciferin-H EGE luminescence, 30 min; inhibition, % at 5 µM; AID 778; 96,000 tested, 21% active;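 active means CYP2C19 inhibition above a set limit at 5 µM in the primary screen, cut at about 50% in these data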;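 further: plate controls were negative control wells for no effect and 2.5 mM tranylcypromine positive control for full effect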
MRP-1 activ – MRP-1 activation | H69AR cells + doxorubicin, viability rescue, CellTiter-Glo | viability increase, % at 10 µM | 140,000 tested, 0.61% active | AID 799;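 active means viability gain under doxorubicin at or above a set limit, the compound median plus 3 SD, cut at about 4.7% in these data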;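 further: MRP-1 overexpressing cells given doxorubicin 25 µM after compound pretreatment; 18-22 h compound pretreatment then 72 h with doxorubicin before readout; 0% = doxorubicin-only wells and 100% = vehicle-treated cells without doxorubicin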
CYP2C9 act – increases human cytochrome P450 2C9 activity; P11712; recombinant CYP2C9, luciferin-H conversion, luminescence; active compounds read high; factor 1 = untreated enzyme, 0 = blocked; 96,000 tested, 1.4% active; AID 1024; activation factor at 5 µM;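 active means activation factor of 2 or more for CYP2C9 at a 5 µM dose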;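 further: 0 = sulfaphenazole-blocked wells and 1 = vehicle-only wells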
The depositor's hits bear a star.

Results for Cc1[nH]c2ccccc2c1C(=O)CN1CCCCC1CCO (stereo unspecified) ?
CYP2C19 act: 0.8; MRP resist rev: -17; CYP2C9 inhib: 32; CYP2C19 inhib: 18; MRP-1 activ: -5; CYP2C9 act: 0.7

What do the screens show for `CCOc1ccccc1NC(=O)Cc1c(F)cccc1Cl`?
MRP-1 activ: -4

How did COc1ccc(-c2nnc(SCc3ccccn3)n2C)cc1 do in these assays?
MRP resist rev: 14; MRP-1 activ: 0

Results for O=C(NCCCn1ccnc1)c1cc(C(=O)C2CC2)c[nH]1 ?
CYP2C19 act: 0.4; CYP2C9 inhib: 61*; CYP2C19 inhib: 56*; MRP-1 activ: 1; CYP2C9 act: 0.4

What do the screens show for `CCC(CC)C(=O)Nc1ccccc1NC(C)=O`?
CYP2C19 act: 1; MRP resist rev: 25; CYP2C9 inhib: 10; CYP2C19 inhib: 2; MRP-1 activ: -2; CYP2C9 act: 0.9

Results for CC(=O)N1CC=CC1(C)C(=O)O (stereo unspecified) ?
MRP-1 activ: 0

Results for COc1ccc(CCNS(=O)(=O)c2ccc3c(c2)CCN3C(=O)C2CC2)cc1OC ?
CYP2C19 act: 0.6; MRP resist rev: 11; CYP2C9 inhib: 66*; CYP2C19 inhib: 45; MRP-1 activ: 0; CYP2C9 act: 0.3

What do the screens show for `Cc1cccc2[nH]c3c(N4CCC5(CC4)OCCO5)ncnc3c12`?
CYP2C19 act: 0.5; CYP2C9 inhib: 17; CYP2C19 inhib: 51*; MRP-1 activ: -7; CYP2C9 act: 0.8

Results for Cc1ccc(S(=O)(=O)N(CCC#N)CCN2CCCC2)cc1 ?
CYP2C19 act: 0.9; MRP resist rev: 0; CYP2C9 inhib: 8; CYP2C19 inhib: 13; MRP-1 activ: -4; CYP2C9 act: 0.9

How did CCOC(=O)c1c(-c2ccc(C)cc2)csc1NC(=S)NC(=O)c1ccccc1 do in these assays?
CYP2C19 act: 0.9; CYP2C9 inhib: 93*; CYP2C19 inhib: 6; MRP-1 activ: -2; CYP2C9 act: 0.1

How did Cc1ccc(-c2csc(NC(=O)c3cccc(S(=O)(=O)N4CCN(C)CC4)c3)n2)cc1 do in these assays?
CYP2C19 act: 0; MRP resist rev: 11; CYP2C9 inhib: 6; CYP2C19 inhib: 97*; CYP2C9 act: 0.9

What do the screens show for `COc1ccccc1-n1nnnc1SCC(=O)NC1CCCC1`?
CYP2C19 act: 0.9; MRP resist rev: 3; CYP2C9 inhib: -126; CYP2C19 inhib: 11; MRP-1 activ: -1; CYP2C9 act: 2.3*

Results for Brc1ccccc1Cn1c(-c2cscn2)nc2ccccc21 ?
CYP2C19 act: 0.4; MRP resist rev: -2; CYP2C9 inhib: 15; CYP2C19 inhib: 56*; MRP-1 activ: -2; CYP2C9 act: 0.8

What do the screens show for `Cc1ccc(CCNC(=O)NC(C)(C)C)cc1`?
CYP2C19 act: 0.8; MRP resist rev: 3; CYP2C9 inhib: 12; CYP2C19 inhib: 24; MRP-1 activ: 1; CYP2C9 act: 0.9

What do the screens show for `CCC(C)C(NC(=O)c1ccccc1NC(=O)c1ccc(OC)cc1)C(=O)NCc1ccco1` (stereo unspecified)?
CYP2C19 act: 0.2; MRP resist rev: -8; CYP2C9 inhib: 89*; CYP2C19 inhib: 76*; MRP-1 activ: -3; CYP2C9 act: 0.1

Results for N#Cc1ccc(CSc2nnc(-c3ccncc3)n2CCc2ccccc2)cc1 ?
CYP2C19 act: 0.4; MRP resist rev: 14; CYP2C9 inhib: 54*; CYP2C19 inhib: 61*; MRP-1 activ: -2; CYP2C9 act: 0.5

Results for CN1C(=O)/C(=C2\SC(=S)N(CC3CCCO3)C2=O)c2ccccc21 (stereo unspecified) ?
CYP2C19 act: 0.8; MRP resist rev: -16; CYP2C9 inhib: 40; CYP2C19 inhib: 15; MRP-1 activ: -2; CYP2C9 act: 0.6

What do the screens show for `CCOC(=O)CN(C(=O)CSc1nnc2c(n1)[nH]c1ccccc12)c1ccccc1`?
CYP2C19 act: 0.2; MRP resist rev: 14; CYP2C9 inhib: 45; CYP2C19 inhib: 81*; MRP-1 activ: -2; CYP2C9 act: 0.6

How did C=CCn1c(SCC(=O)Nc2sccc2C#N)nc2sc(C)c(C)c2c1=O do in these assays?
CYP2C19 act: 1.1; MRP resist rev: 2; CYP2C9 inhib: 30; CYP2C19 inhib: -7; MRP-1 activ: -2; CYP2C9 act: 0.7
